Measurements reported in paper PMC7862700, “An all-to-all approach to the identification of sequence-specific readers for epigenetic DNA modifications on cytosine”.

How the values were obtained:
Test in all cases: DAPPL (digital affinity profiling via proximity ligation, sequencing); 10 mM Tris-HCl pH 7.5, 50 mM NaCl, 1 mM DTT, 4% glycerol, room temperature, 30 min; GST-TFs on glutathione beads, 16-mer random dsDNA library, 0.1% formaldehyde crosslink after washing; high values mean tight binding
FEV = target: T1, FEV (Homo sapiens, UniProt Q99581 1-238); details: protein: recombinant; tags: N-terminal GST; dsDNA, one strand shown
T1 sequence: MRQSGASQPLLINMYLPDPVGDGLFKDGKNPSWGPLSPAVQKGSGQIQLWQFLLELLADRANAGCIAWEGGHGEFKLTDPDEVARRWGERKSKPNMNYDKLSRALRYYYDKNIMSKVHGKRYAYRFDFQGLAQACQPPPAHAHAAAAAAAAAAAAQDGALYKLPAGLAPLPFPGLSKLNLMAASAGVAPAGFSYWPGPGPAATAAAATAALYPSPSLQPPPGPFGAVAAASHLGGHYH
Method in brief: (§1)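 Yeast served to express human transcription factors as GST fusions, which were then captured on glutathione beads and labelled with DNA barcodes. Pooled with a tag-only sample, they were incubated with 200 nmole of a 16-mer random double-stranded DNA library for 30 min at room temperature in Tris/NaCl/DTT/glycerol buffer, washed, crosslinked with 0.1% formaldehyde, ligated by proximity, amplified by PCR and sequenced. Dividing each hexamer's read frequency for a factor by its frequency for the tag-only sample gives the binding signal.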

ETV5 = ETV5 (Homo sapiens, UniProt P41161 1-510); details: protein: recombinant; tags: N-terminal GST; dsDNA, one strand shown
ETV5, sequence (P41161 whole entry): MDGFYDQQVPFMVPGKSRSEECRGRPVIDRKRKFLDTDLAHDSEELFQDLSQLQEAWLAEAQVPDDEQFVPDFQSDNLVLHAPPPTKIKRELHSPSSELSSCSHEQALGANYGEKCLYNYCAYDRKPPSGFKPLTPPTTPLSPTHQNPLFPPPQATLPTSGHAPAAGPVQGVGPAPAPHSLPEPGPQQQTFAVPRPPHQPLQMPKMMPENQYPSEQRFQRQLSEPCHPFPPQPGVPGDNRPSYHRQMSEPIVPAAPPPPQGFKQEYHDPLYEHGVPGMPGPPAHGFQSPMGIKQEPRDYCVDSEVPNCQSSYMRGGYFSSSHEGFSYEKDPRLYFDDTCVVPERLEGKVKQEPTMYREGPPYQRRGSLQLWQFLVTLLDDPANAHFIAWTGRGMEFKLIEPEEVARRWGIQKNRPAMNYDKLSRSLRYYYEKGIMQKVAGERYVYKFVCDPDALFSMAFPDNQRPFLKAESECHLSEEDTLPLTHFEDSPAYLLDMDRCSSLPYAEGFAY
Method in brief: as §1

HSF1 = HSF1 (Homo sapiens, UniProt Q00613 1-529); details: protein: recombinant; tags: N-terminal GST; chain copies: 3; dsDNA, one strand shown
HSF1, sequence (Q00613 whole entry): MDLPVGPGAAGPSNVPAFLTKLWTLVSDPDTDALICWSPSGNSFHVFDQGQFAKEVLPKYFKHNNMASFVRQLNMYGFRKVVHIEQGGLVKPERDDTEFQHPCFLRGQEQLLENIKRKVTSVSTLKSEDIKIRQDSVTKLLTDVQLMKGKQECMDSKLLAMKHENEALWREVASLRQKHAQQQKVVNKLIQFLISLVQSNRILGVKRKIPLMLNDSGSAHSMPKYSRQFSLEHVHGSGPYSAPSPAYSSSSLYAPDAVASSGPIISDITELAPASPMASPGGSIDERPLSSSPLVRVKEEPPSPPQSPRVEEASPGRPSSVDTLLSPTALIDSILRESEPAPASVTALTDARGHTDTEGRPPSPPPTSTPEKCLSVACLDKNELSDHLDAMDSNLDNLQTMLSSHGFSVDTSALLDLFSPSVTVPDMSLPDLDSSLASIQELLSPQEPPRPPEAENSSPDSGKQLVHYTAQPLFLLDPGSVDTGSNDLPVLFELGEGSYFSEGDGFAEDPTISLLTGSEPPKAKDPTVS
Method in brief: as §1

SPIC = target: T2, SPIC (Homo sapiens, UniProt Q8N5J4 1-248); details: protein: recombinant; tags: N-terminal GST; dsDNA, one strand shown
T2 sequence: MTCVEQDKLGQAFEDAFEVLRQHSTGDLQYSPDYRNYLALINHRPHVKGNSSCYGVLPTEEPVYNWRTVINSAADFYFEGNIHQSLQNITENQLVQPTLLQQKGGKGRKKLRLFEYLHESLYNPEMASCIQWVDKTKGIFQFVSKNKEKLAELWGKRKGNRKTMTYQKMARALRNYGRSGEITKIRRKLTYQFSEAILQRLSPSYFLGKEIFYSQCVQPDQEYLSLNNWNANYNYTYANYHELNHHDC
Method in brief: as §1

ELF4 = ELF4 (Homo sapiens, UniProt Q99607 1-663); details: protein: recombinant; tags: N-terminal GST; dsDNA, one strand shown
ELF4, sequence (Q99607 whole entry): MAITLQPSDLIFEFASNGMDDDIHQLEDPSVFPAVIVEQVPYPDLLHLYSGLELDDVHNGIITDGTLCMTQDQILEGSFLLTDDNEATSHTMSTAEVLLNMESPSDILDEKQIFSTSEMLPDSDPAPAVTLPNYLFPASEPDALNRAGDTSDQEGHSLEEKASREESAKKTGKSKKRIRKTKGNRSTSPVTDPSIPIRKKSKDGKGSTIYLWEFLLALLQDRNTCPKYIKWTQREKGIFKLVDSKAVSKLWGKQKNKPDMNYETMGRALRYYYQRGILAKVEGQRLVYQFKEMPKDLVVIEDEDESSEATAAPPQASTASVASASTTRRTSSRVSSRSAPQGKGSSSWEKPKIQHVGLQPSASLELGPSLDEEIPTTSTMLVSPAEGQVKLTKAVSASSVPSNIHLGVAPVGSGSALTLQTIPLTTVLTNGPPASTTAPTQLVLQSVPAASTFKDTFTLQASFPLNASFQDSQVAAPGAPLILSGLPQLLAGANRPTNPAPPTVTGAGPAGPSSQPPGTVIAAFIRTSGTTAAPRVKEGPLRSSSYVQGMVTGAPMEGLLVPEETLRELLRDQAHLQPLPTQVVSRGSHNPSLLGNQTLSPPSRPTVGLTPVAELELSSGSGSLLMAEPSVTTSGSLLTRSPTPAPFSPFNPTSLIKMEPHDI
Method in brief: as §1

ELK4 = target: T3, ELK4 (Homo sapiens, UniProt P28324-2 1-405); details: protein: recombinant; tags: N-terminal GST; dsDNA, one strand shown
T3 sequence: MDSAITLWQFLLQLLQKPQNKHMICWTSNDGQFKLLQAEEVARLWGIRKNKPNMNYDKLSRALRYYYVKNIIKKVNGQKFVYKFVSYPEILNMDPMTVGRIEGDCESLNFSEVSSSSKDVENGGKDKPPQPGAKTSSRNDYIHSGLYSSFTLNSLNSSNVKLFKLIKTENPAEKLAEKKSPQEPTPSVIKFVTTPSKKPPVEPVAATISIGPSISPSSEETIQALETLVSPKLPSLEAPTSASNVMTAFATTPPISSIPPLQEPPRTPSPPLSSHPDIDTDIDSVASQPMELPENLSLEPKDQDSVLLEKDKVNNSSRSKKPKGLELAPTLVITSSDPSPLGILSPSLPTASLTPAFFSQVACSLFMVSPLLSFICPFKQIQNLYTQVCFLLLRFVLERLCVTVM
Method in brief: as §1

ETV2 = target: T4, ETV2 (Homo sapiens, UniProt O00321 1-342); details: protein: recombinant; tags: N-terminal GST; dsDNA, one strand shown
T4 sequence: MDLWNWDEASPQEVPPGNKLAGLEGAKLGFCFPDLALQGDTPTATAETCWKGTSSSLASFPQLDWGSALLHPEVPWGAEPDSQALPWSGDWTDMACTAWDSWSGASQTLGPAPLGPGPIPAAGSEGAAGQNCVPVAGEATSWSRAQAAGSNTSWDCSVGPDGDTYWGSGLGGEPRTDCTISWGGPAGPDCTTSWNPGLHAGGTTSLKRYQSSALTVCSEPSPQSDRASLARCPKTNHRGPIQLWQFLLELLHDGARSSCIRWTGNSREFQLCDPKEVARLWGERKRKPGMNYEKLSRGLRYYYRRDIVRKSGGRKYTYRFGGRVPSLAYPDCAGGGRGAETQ
Method in brief: as §1

ELF3 = target: T5, ELF3 (Homo sapiens, UniProt P78545 1-371); details: protein: recombinant; tags: N-terminal GST; dsDNA, one strand shown
T5 sequence: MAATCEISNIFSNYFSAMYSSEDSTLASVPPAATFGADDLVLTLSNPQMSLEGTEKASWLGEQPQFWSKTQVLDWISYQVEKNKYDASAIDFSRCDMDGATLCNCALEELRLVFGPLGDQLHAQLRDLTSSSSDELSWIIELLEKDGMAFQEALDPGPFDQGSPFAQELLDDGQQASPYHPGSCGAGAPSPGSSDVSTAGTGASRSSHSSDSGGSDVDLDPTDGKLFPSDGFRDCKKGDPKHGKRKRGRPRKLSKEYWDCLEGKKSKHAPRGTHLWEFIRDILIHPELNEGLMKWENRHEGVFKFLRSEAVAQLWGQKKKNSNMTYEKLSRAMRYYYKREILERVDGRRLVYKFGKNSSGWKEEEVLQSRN
Method in brief: as §1

CRX = CRX (Homo sapiens, UniProt O43186 1-299); details: protein: recombinant; tags: N-terminal GST; dsDNA, one strand shown
CRX, sequence (O43186 whole entry): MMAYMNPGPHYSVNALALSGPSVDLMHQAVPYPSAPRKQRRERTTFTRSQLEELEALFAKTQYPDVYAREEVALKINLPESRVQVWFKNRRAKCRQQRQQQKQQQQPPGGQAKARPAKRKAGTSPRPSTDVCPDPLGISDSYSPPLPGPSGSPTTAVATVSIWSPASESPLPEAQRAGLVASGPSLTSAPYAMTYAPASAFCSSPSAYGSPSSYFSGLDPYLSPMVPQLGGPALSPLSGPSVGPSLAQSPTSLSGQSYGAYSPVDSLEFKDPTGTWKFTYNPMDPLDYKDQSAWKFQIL
Method in brief: as §1

ETV1 = ETV1 (Homo sapiens, UniProt P50549 1-477); details: protein: recombinant; tags: N-terminal GST; dsDNA, one strand shown
ETV1, sequence (P50549 whole entry): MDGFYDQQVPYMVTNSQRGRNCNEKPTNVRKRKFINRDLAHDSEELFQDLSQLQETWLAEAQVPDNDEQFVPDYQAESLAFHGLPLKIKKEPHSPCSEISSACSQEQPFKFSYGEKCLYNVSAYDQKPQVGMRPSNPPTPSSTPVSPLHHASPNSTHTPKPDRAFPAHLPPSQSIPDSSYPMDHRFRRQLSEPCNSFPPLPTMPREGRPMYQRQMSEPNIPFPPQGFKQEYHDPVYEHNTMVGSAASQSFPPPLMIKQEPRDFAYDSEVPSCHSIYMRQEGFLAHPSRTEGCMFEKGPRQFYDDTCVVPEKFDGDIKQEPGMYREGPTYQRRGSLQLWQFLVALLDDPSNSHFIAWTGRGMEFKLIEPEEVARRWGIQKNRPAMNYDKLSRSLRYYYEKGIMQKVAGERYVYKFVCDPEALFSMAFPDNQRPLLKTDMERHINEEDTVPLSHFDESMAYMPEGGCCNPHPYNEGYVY
Method in brief: as §1

AATACC
binding signal (FEV): 1.23 fold enrichment (6-mer frequency, TF over GST control) | binding signal (ETV5): 1.13 fold enrichment (6-mer frequency, TF over GST control) | binding signal (HSF1): 1.19 fold enrichment (6-mer frequency, TF over GST control) | binding signal (SPIC): 1.15 fold enrichment (6-mer frequency, TF over GST control) | binding signal (ELF4): 1.1 fold enrichment (6-mer frequency, TF over GST control) | binding signal (ELK4): 1.11 fold enrichment (6-mer frequency, TF over GST control) | binding signal (ETV2): 1.17 fold enrichment (6-mer frequency, TF over GST control) | binding signal (ELF3): 1.12 fold enrichment (6-mer frequency, TF over GST control) | binding signal (CRX): 1.44 fold enrichment (6-mer frequency, TF over GST control) | binding signal (ETV1): 1.22 fold enrichment (6-mer frequency, TF over GST control)
